In PubChem BioAssay AID686979 (National Center for Advancing Translational Sciences (NCATS), 2013):
The campaign covered roughly 420,000 compounds. About 50,000 (12%) were called active. Not shown: some 26% with an inconclusive outcome. Calls follow the shape of the dose curve; as a rule, active = well fitted inhibition curve with a large enough effect; inconclusive = small, poorly fitted or top-dose-only effect; inactive = flat fitted curve, though single readings scatter. The full list was thinned out, with actives kept by preference.

Experiment: qHTS for Inhibitors of human tyrosyl-DNA phosphodiesterase 1 (TDP1): qHTS in cells in presence of CPT; also: nearly all actives have a fitted effect of over 55% in size
Settings: chicken DT40 Tdp1-/-;hTDP1 cells + 20 nM CPT, ATP luminescence, 48 h; series mostly up to 46.2 µM; activity change, negative = growth inhibition: at the top concentration
Method in brief: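 Cell growth measured by CellTiter-Glo luminescence after a minimum 48 h, 37 C compound exposure with 20 nM CPT in Tdp1-knockout DT40 cells stably expressing hTDP1, seeded 400/well; qHTS titration format.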
% is scaled to controls: 0 for no effect and ±100 for the full control effect; potency is read from the fitted curve at half-maximal effect.

Structure (SMILES) | activity change, negative = growth inhibition | Potency
Cc1ccc2c(c1)-c1c(cnn1CC(=O)Nc1ccccc1C#N)CO2 | -15.2% (inactive) | 
O=C(Cc1ccccc1)NCc1ccc(F)cc1 | -7.47% (inactive) | 
O=C(NC1CCCCC1)C1CCC(CNS(=O)(=O)c2ccccc2)CC1 (stereo unspecified) | -11% (inactive) | 
CC[C@@H]1CCCCc2ccccc2[C@@H](C(=O)C[C@H](O)CC(C)=O)OC1=O | -10.9% (inactive) | 
COc1ccc(S(=O)(=O)N2CCCC(C(=O)N3CCN(C)CC3)C2)cc1C (stereo unspecified) | -23.3% (inactive) | 
CCOc1ccc2nc(N3CCCC(C(=O)Nc4cc(C)ccc4C)C3)sc2c1 (stereo unspecified) |  | 23.1 µM (active)
CCOC(CNC(=O)C(=O)NCC(c1ccco1)N1CCN(c2ccc(OC)cc2)CC1)OCC (stereo unspecified) | -12.4% (inactive) | 
CCOc1ccccc1NC(=O)Cn1c(=O)n(Cc2ccccc2)c(=O)c2c(C)c(C(=O)N(C)C)sc21 | -23.6% (inactive) | 
Cc1ccc(S(=O)(=O)CC(=O)Nc2nnc(C)s2)cc1 |  | inactive
Cc1ccc(C(=O)COC(=O)c2cccc(N3C(=O)c4c(C)nc5ccccc5c4C3=O)c2)cc1C | 1.34% (inactive) | 
Cc1ccc(C(=O)OCC(=O)N2CCCCCC2)cc1S(=O)(=O)N1CCOCC1 | -5.9% (inactive) | 
Cc1[nH]c2ccccc2c1C(=O)CN1CC(C)CC(C)C1 (stereo unspecified) |  | 11.6 µM (active)
O=C(C1CCC1)N1CCN(c2ccccc2)CC1 | -15.3% (inactive) | 
O=C(O)c1ccc2c(c1)N(Cc1ccc(F)cc1)C(=O)c1ccccc1S2=O (stereo unspecified) |  | 11.6 µM (active)
CCc1c(C)c2ccc(OC3CCCCC3=O)cc2oc1=O (stereo unspecified) | -10.3% (inactive) | 
O=C(NC(=O)c1ccccc1)NC(=O)c1ccccc1 | -13.4% (inactive) | 
CCc1cccc(NC(=O)C2CCCN(S(=O)(=O)c3ccc4[nH]c(=O)ccc4c3)C2)c1 (stereo unspecified) | -6.93% (inactive) | 
CC(C)OC(=O)CN1C(=O)c2ccccc2C1=O | -3.69% (inactive) | 
COc1cccc(-c2ccc3c(c2)S(=O)(=O)c2cccc(C(=O)O)c2C3=O)c1OC | 3.38% (inactive) | 
S=C(NN=Cc1ccccn1)Nc1ccccn1 |  | 1.46 µM (active)
O=S(=O)(Nc1ccccn1)c1cccc(S(=O)(=O)c2ccc(Cl)cc2)c1 | 2.88% (inactive) | 
O=C(CN1C(=O)c2ccccc2C1=O)NCc1ccc(C(=O)O)cc1 | 0.562% (inactive) | 
Cc1onc(-c2ccccc2)c1-c1nnc(COC(=O)c2ccc(N(C)C)cc2)o1 |  | 20.6 µM (active)
O=c1ccn([C@@H]2O[C@H](CNS(=O)(=O)c3cc4ccccc4s3)[C@@H](O)[C@H]2O)c(=O)[nH]1 | -10.7% (inactive) | 
CCCCN(C)CCCNC(=O)CN1N=C(c2ccc(OC)cc2)CCC1=O | -11.1% (inactive) | 
COCCn1c(-c2ccc(OC)c(OC)c2)nc2ccccc21 | -3.14% (inactive) | 

Structure (SMILES) | activity change, negative = growth inhibition | Potency
N#Cc1ccc(C(=O)OCC(=O)NC(=O)NC2CCCCC2)cc1 | -7.73% (inactive) | 
CC(=O)c1ccc(NC(=O)C(C)OC(=O)c2ccc(NS(=O)(=O)c3ccc4[nH]c(=O)[nH]c4c3)cc2)cc1 (stereo unspecified) | 1.01% (inactive) | 
CC1(c2nnc(-c3ccncc3)o2)CC(c2cccnc2)=NO1 (stereo unspecified) | 1.74% (inactive) | 
CCOC(=O)CCCCCC(=O)Nc1ccc2c(c1)CC(=O)N([C@@H](C)CO)C[C@H](C)[C@@H](CN(C)Cc1ccccc1)O2 |  | 18.4 µM (active)
Cc1nc2ccccc2c2oc(C(=O)NCCCN3CCC(C)CC3)cc12 | -23.5% (inactive) | 
CCOc1cc(/C=N/NC(=O)c2c(C)nc3ccc(Cl)cn23)ccc1O |  | 13 µM (active)
C[C@@H]1CN([C@@H](C)CO)C(=O)c2cc(NC(=O)C3CC3)ccc2O[C@H]1CN(C)C | -17.6% (inactive) | 
COc1ccc(NC(=O)c2cnc(NS(=O)(=O)c3ccccc3)nc2)cc1 | 1.22% (inactive) | 
COc1ccccc1-c1cc2nc(C)c(CCC(=O)NC3CCCCC3)c(C)n2n1 | 5.23% (inactive) | 
CCOC(=O)N1CCN(C(c2cccnc2)c2ccc3cccnc3c2O)CC1 (stereo unspecified) |  | 3.66 µM (active)
COc1cc([N+](=O)[O-])ccc1NC(=O)CN1CCCC1 | 2.13% (inactive) | 
COc1ccc(OC)c(/C=C/C(=O)OCC(=O)Nc2ccc3c(c2)OCCO3)c1 |  | 20.6 µM (active)
CC1(C(=O)NCc2ccccc2)CSCC(=O)N1CCCN1CCOCC1 (stereo unspecified) | 22.5% (inactive) | 
Cc1ccc(-c2noc(CCC(N)=O)n2)cc1 | -5.46% (inactive) | 
Oc1ccc2ccccc2c1C=Nc1ccccc1 | 1.22% (inactive) | 
COc1cc(C(=O)Nc2ncccc2C)ccc1OCC(=O)N1CCOCC1 | -0.766% (inactive) | 
CCOC(=O)N1CCC(N(CCOC)C(=O)Nc2ccc(C)c(C)c2)CC1 | -22.5% (inactive) | 
Cc1ccccc1NC(=O)NCC1CCN(Cc2cccc(Cl)c2)CC1 | 7.35% (inactive) | 
Cc1c(C(=O)N(C)CCc2cnn(C)c2)oc2c(F)cccc12 | -4.88% (inactive) | 
COc1cccc(CNCc2ccc3c(c2)OCO3)c1 | -22.9% (inactive) | 
CC1(C(=O)NS(=O)(=O)c2cccs2)CCN1C(=O)Cc1ccc(-c2ccccc2)cc1 (stereo unspecified) | -5.95% (inactive) | 
CCN(CC)c1ccc(NC(=O)CN2CCN(CC(=O)Nc3ccc(Cl)cc3)CC2)cc1 |  | 23.1 µM (active)
CCCn1nc(C(=O)NNC(=O)CSCC(=O)Nc2cc(C)on2)c2ccccc2c1=O | -12.3% (inactive) | 
CC(=O)N1CCc2cc(S(=O)(=O)NC3CCCCC3)ccc21 | -29.4% (inactive) | 
CC1CN(C(=O)N2CCC(C(=O)NCc3cccs3)CC2)c2ccccc2O1 (stereo unspecified) | -3.5% (inactive) | 
